Measurements from PubChem BioAssay AID651784 (National Center for Advancing Translational Sciences (NCATS), 2012).
Results filed as inconclusive are left out. Activity calls are given as the source filed them. Calls follow the shape of the dose curve; as a rule, active = well fitted inhibition curve with a large enough effect; inconclusive = small, poorly fitted or top-dose-only effect; inactive = no such curve, though single readings can be large or run the other way.

Test: Acumen qHTS Assay for Inhibitors of the mTORC1 Signaling Pathway in MEF (Tsc2-/-, p53-/-) Cells: Hit Validation;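 also: phospho-rpS6 Ser235/236 immunofluorescence normalized to propidium iodide cell count; nearly all actives have a fitted effect of over 65% in size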;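 as to activity change, negative = inhibition: cells exposed to compound for 24 hours; plate controls were DMSO for no effect and 7.5 nM rapamycin control for full effect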
Details: Acumen imaging; activity change, negative = inhibition: at 37.3 µM (top of the series)
Potency is read from the fitted curve at half-maximal effect.

Compound | Potency | activity change, negative = inhibition [%]
COc1cc(C(=O)NC(c2ccccc2Cl)c2cc(Cl)c3cccnc3c2O)cc(OC)c1OC (stereo not given) | 2.33 µM (active) | –
CCS(=O)(=O)c1ncc(Cl)c(C(=O)NCc2ccc(OC)cc2)n1 | 6.56 µM (active) | –
CCOc1ccc(C(=O)Nc2ccc3nc4c(c(Nc5ccccc5OC)c3c2)CCCC4)cc1 | – | -66.6
CCCCS(=O)(=O)c1oc(-c2ccc(F)cc2)nc1S(=O)(=O)c1ccc(C)cc1 | 4.65 µM (active) | –
CCOc1ccccc1NC(=O)c1cn(C2CCCC2)c(=O)c2c1c1ccccc1n2C | – | -10.9
COc1ccc(C(=O)N2CCN(C(=O)COc3ccc(Br)cc3)CC2)cc1OC | – | -17.7
CCOc1cccc(C2CC(=O)Nc3cc4c(cc32)OCCO4)c1 (stereo not given) | – | -113
CCCS(=O)(=O)c1c(S(=O)(=O)CCC)c2cc(C(C)(C)C)ccn2c1C(=O)c1ccc(OC)c(OC)c1 | – | -5.67
CCOc1ccccc1NS(=O)(=O)c1ccc(-c2cnc(C3CC3)o2)cc1 | 0.464 µM (active) | –
Cc1ccc(NC(=O)c2nc(S(=O)(=O)Cc3ccc(F)cc3)ncc2Cl)cc1C | 11.7 µM (active) | –
COc1ccccc1C(=O)Nc1ccc2nc(N3CCC(C)CC3)cc(C)c2c1 | – | -19.9
CCOC(=O)c1ccc(NC(=O)c2nc(S(=O)(=O)Cc3ccccc3)ncc2Cl)cc1 | 4.65 µM (active) | –
COc1cccc(-c2oc3ccc(C)cc3c(=O)c2O)c1 | – | -44.4
Cc1ccc(C)c(NC(=O)c2nc(S(=O)(=O)Cc3ccc(F)cc3)ncc2Cl)c1 | – | -90.5
Cc1ccc(C)c(CN2C(=O)C(=O)c3ccccc32)c1 | 1.47 µM (active) | –
CCCS(=O)(=O)c1ncc(Cl)c(C(=O)Nc2c(C(=O)Nc3ccccc3)oc3ccccc23)n1 | 0.585 µM (active) | –
CCCN1C(=O)C(Cc2nc3ccccc3c(=O)n2CC)c2cc(Br)ccc21 (stereo not given) | – | 4.78
COc1ccc(-c2nnc(SCC(=O)NCc3ccccc3)nc2-c2ccc(OC)c(OC)c2)cc1OC | 18.5 µM (active) | –

Compound | Potency | activity change, negative = inhibition [%]
CCS(=O)(=O)c1ncc(Cl)c(C(=O)N(Cc2ccccc2)Cc2ccco2)n1 | 5.21 µM (active) | –
COc1ccc(Cl)cc1NC(=O)CCCS(=O)(=O)c1nc(-c2ccc(OC)c(OC)c2)cc(C(F)(F)F)n1 | 10.4 µM (active) | –
CCOc1c(Br)cc(C2CC(=O)Nc3cc4c(cc32)OCO4)cc1OC (stereo not given) | – | -47.7
CCCC1=Nc2cc(C(=O)NCc3ccccc3)ccc2Sc2ccccc21 | 4.14 µM (active) | –
COc1ccc(-c2[nH]nc3nc(-c4cc(OC)c(OC)c(OC)c4)cc(C(=O)O)c23)cc1 | – | 15.4
Cc1nnc(C(=O)NC(C)(C)c2nc(C(=O)NCc3ccc(F)cc3)c(O)c(=O)n2C)o1 | – | -4.28
COc1ccc(NC(=O)CSc2c3c(nc4ccccc24)CCC3)c(OC)c1 | – | 11.1
Cc1ccc(C(=O)CC2(O)C(=O)N(Cc3ccccc3F)c3ccccc32)cc1 (stereo not given) | – | -11.8
CCCCCn1c(=N)n(CC(O)COc2cccc(C)c2)c2ccccc21 (stereo not given) | 5.85 µM (active) | –
Cc1cccc(NC(=O)c2c(N)sc3c2CCC(C)C3)c1 (stereo not given) | – | 15.3
Cc1ccccc1OCCn1c(=N)n(C(C)C)c2ccccc21 | 8.26 µM (active) | –
CCc1ccc(OCC(=O)Nc2ccc3oc(-c4ccc(OC)cc4)nc3c2)cc1 | – | 7.33
CCC1CCc2nc3sc(C(=O)Nc4ccc(C)cc4)c(N)c3cc2C1 (stereo not given) | 8.26 µM (active) | –
COc1ccc(N2CCN(C(=O)C(C)n3nc(C)c4sc5ccccc5c4c3=O)CC2)cc1 (stereo not given) | – | 1.14
O=C(Nc1ccccc1)N(Cc1cccc(Cl)c1)c1ccccn1 | – | 14.8
COc1cccc(-c2nnc3sc(CN4CCCCC4)cn23)c1 | 1.04 µM (active) | –
C=CCc1c(C)nc2nc(SCC(=O)Nc3ccc(C)c(C)c3)nn2c1C | – | -88.7
